# According to PubChem BioAssay:
# Potency and affinity values are given separately. Inconclusive results are not listed. Where a call stands in place of a potency, no number is given. Values without a mark were called inactive. The source made the active and inactive calls.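 Rule for the calls, unless noted: active = signal-lowering compounds whose fitted half-maximal concentration is at or below twice the top tested dose in every run; inconclusive = runs disagree, flat 30 to 70% inhibition, or poor curve fit; inactive = the rest.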
# Key:
# [1] = cytotoxicity in PAX8-dependent RMG-1 cells, dose response, cell-based, cherry-pick (AID 687029;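 active = signal drop whose fitted half-maximal concentration is at most twice the top valid dose, in every test run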;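 note: cells exposed to compound for 96 hours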); conditions: RMG-1 viability, CellTiterGlo ATP luminescence, 96 h; series mostly up to 35 µM
# [2] = inhibitors of CMV-promoter luciferase reporter, dose response, counter-screen for Pax8 inhibitor project, cell-based, HEK293, luminescence, dry powder (AID 743020); conditions: SteadyGlo luminescence, 24 h; series mostly up to 35 µM;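 note: HEK293 cells stably expressing the CMV luciferase reporter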
# [3] = non-specific cell cytotoxicity, dose response, cytotoxicity control for PAX8 inhibitor project, plate reader, dry powder samples (AID 743021; call rule not given here); conditions: cell line, non-specific cytotoxicity counter-screen; series mostly up to 35 µM
Compound,outcome [1],outcome [2],outcome [3]
COc1ccc(Oc2ccc(/C=C/C(=O)c3cccc(OC)c3)cc2[N+](=O)[O-])cc1,inactive,inactive,
COc1ccc(N(Cc2cc3cc(OC)ccc3[nH]c2=O)S(=O)(=O)c2ccc(NC(C)=O)cc2)cc1,inactive,inactive,
COc1ccc(CN(C)C[C@H]2OCCCC[C@H](C)Oc3ccc(NC(=O)Nc4ccc(C(F)(F)F)cc4)cc3C(=O)N([C@@H](C)CO)C[C@H]2C)cc1,inactive,inactive,
CCC[C@@H](CN[C@@H](CNC)[C@H](C)CC)NCC1CCC(C(C)(C)C)CC1 (some centres not stated),inactive,inactive,
Cc1nc2c(=O)n(C)c(=O)n(C)c2nc1Cl,inactive,inactive,
CC(C)=CCC/C(C)=C/CN1C(=O)N(c2ccc(F)cc2)[C@H]2C[C@@H](c3ccccc3)[C@@H](C)[C@@H](C(=O)N3CCOCC3)C[C@H]21,inactive,inactive,
COc1cccc(/C=N/Nc2nc(Nc3ccc([N+](=O)[O-])cc3)nc(N3CCCC3)n2)c1O,inactive,inactive,
COc1ccc(C(=O)O/N=C(\N)c2ccccn2)cc1,inactive,inactive,
CS(=O)(=O)c1ccc(C(=O)OCC(=O)NCc2cccs2)cc1[N+](=O)[O-],inactive,inactive,
CC(C)Nc1ccc(Nc2ccnc3cc4ccccc4cc23)cc1,inactive,inactive,
O[C@@H]1[C@@H](O)C=C2CCN3Cc4cc5c(cc4[C@H]1C23)OCO5 (some centres not stated),inactive,inactive,inactive
C(=C\c1ccc(C2[C@@H]3CN(Cc4ccc5c(c4)OCO5)C[C@H]2N3)cc1)/c1ccccc1 (some centres not stated),inactive,inactive,
COc1cccc(N2CCN(c3ncnc4c3cnn4-c3ccc(C)cc3C)CC2)c1,inactive,inactive,
C(=N\Nc1nc2ccccc2s1)/c1ccccn1,inactive,inactive,
CCOC(=O)c1c2c(n(Cc3ccccc3)c1C)C(=O)C(=O)c1ccccc1-2,inactive,inactive,
CSc1ccc(COC(=O)c2cc([N+](=O)[O-])ccc2N2CCOCC2)cc1,inactive,inactive,inactive
COC(=O)[C@]12CCCCC=C1N(Cc1cccc3ccccc13)C(=O)[C@H](CC(=O)N1CCN(C(=O)c3ccco3)CC1)C2,inactive,inactive,inactive
O=C(CCl)N=c1sccn1Cc1ccc(Cl)cc1Cl,inactive,inactive,
C/C(=N\NC(=O)c1n[nH]c2c1CCC2)c1cccs1,inactive,inactive,
COc1ccc(/C=C2\CN(Cc3ccccc3)C/C(=C\c3ccc(OC)cc3OC)C2=O)c(OC)c1,inactive,inactive,
CC(=O)N(C1=C(Cl)C(=O)c2ccccc2C1=O)C1CCCCC1,inactive,inactive,
COc1ccccc1N(C(C)=O)C1=C(Cl)C(=O)c2ccccc2C1=O,inactive,inactive,
NC1=C(Cl)C(=O)c2ccc(S(N)(=O)=O)cc2C1=O,inactive,inactive,
O=[N+]([O-])c1c(Nc2cccc(O)c2)cc(Cl)c2nonc12,inactive,inactive,
COc1ccc(OC)c(N(CCN2C(=O)c3ccccc3C2=O)C(=O)CCl)c1,inactive,inactive,
COc1ccc(N2C(=O)CC(Sc3nnnn3-c3ccc(F)cc3)C2=O)cc1 (configuration not stated),inactive,inactive,
C=C1CC(COc2ccc3c(C)c(Cl)c(=O)oc3c2)(c2ccccc2)OC1=O (configuration not stated),inactive,inactive,inactive

Compound,outcome [1],outcome [2],outcome [3]
CC(C)c1ccc(-c2nc3ccccc3s2)cc1,inactive,inactive,
COC(=O)C1=C(C)N(Cc2ccc(C(F)(F)F)cc2)C(=NCc2ccccc2)NC1c1cccc(F)c1 (configuration not stated),inactive,inactive,
CCCCCCCN(C(=O)CCl)c1cccc(C)c1,inactive,inactive,
OC(c1cc(-c2ccc(C(F)(F)F)cc2)nc(C(F)(F)F)c1)C1CCCCN1 (configuration not stated),inactive,inactive,
Cc1ccc(S(=O)(=O)c2ncccc2[N+](=O)[O-])cc1,inactive,inactive,
Cc1cccc(-n2ncc(Cl)c(Cl)c2=O)c1,inactive,inactive,
C=C1C(=O)[C@]23C[C@H]1CCC2[C@@]1(C)C(C[C@@H]3O)[C@](C)(C(=O)OC)CC[C@@H]1O (some centres not stated),inactive,inactive,
Cc1ccc(C(=O)Nc2cnc3ccccc3c2)cc1,inactive,inactive,
O=C(NCCc1ccccc1)C(c1cccs1)N(C(=O)CCl)c1ccc(Cl)cc1 (configuration not stated),inactive,inactive,
CCOC(=O)/C=C/C(=O)Nc1cc(S(=O)(=O)Nc2ccc(OC)cc2)ccc1N1CCOCC1,inactive,inactive,inactive
CN1CCN(c2ccc(S(=O)(=O)N3CCCCC3)cc2NC(=O)/C=C/c2ccc(Cl)c([N+](=O)[O-])c2)CC1,inactive,inactive,inactive
CCCCCCCn1c2c(c(=N)c3c1CCC3)CCCC2,inactive,inactive,inactive
COc1cc2c(c(OC)c1OC)-c1ccc(OC)c(=O)cc1C(NC(C)=O)CC2 (configuration not stated),inactive,inactive,inactive
CCOC(=O)C1=CN(Cc2cccc(-c3cccnc3)c2)S(=O)(=O)N(C)C1C (configuration not stated),inactive,inactive,inactive
COc1ccc([N+](=O)[O-])c(S(=O)(=O)c2ccccc2)n1,inactive,inactive,inactive
Cc1ccc(NC(=O)/C=C/c2ccc([N+](=O)[O-])s2)c(C)c1,inactive,inactive,inactive
CC(C)C(=O)N1CCN(c2ccc(NC(=O)c3ccc([N+](=O)[O-])o3)cc2Cl)CC1,inactive,inactive,inactive
O=C(CCc1ccc(S(=O)(=O)NCc2ccccc2)cc1)NCc1cccnc1,inactive,inactive,inactive
Cc1cccc(CS(=O)(=O)c2ncc(Cl)c(C(=O)Nc3ccc(F)cc3)n2)c1,inactive,inactive,inactive
C=C1C(=O)[C@@]23[C@H](O)C[C@@H]4C(C)(C)CC[C@H](O)[C@]4(C)[C@@H]2C[C@H](O)[C@@H]1[C@H]3O,inactive,inactive,inactive
COc1ccc(CC2C(=O)NC(C)C(=O)N(C)C3Cc4ccc(cc4)Oc4cc(ccc4O)CC(C(=O)NC(C)C(=O)NC(C)C(=O)N2C)N(C)C3=O)cc1 (configuration not stated),inactive,inactive,inactive
CCn1c2ccccc2c2cc(NC(=O)c3cc(OC)cc(OC)c3)ccc21,inactive,inactive,inactive
O=[N+]([O-])c1cc2c(ccc3occc32)o1,inactive,inactive,inactive
COc1cccc(-c2cnc3c(NC=O)cc(-c4ccc(OC)cc4OC)cn23)c1,inactive,inactive,inactive
Oc1[nH]c2ccc(Br)cc2c1N=NC(=S)N1CCOCC1,inactive,inactive,inactive
CC(C1CC1)N(Cc1ccccc1)C(=S)Nc1cccc(C(F)(F)F)c1 (configuration not stated),inactive,inactive,inactive
